The text below walks through data of PubChem BioAssay (NCI).

Among the test systems are NCI-H23 lung; NCI-H226 lung; NCI-H322M lung; HOP-62 NSCLC; NCI-H460 lung; HOP-92 NSCLC; NCI-H522 lung; A549/ATCC NSCLC; 786-0 renal; COLO 205 colon.
Holding throughout (assay): NCI-60 one-dose screen, 48 h (100 = growth as untreated, 0 = no growth, -100 = all killed)
What all share (details): 10 µM unless noted

About 83,000 compounds went through this panel and 20% of them were active in at least one assay; those are over-represented in the sample as a whole.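 Each cell line was grown in a 96-well plate and treated with one concentration of compound for 48 hours. Values below 10 were considered active.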 Values without a mark were called inactive. The source made the active and inactive calls.

`COc1cccc(NC(=O)c2c(-c3ccccc3)c(-c3ccccc3)n[nH]c2=O)c1`: the growth in the test on NCI-H23 lung is 101%; with NCI-H226 lung, 100%; with NCI-H322M lung it was 111%; in the test on HOP-62 NSCLC it was 102%; in the test with NCI-H460 lung, 98%; in the test on HOP-92 NSCLC it was 112%. In addition, the growth with NCI-H522 lung was 89.2%; in the test with A549/ATCC NSCLC it was 100%; in the test with 786-0 renal it was 97.6%; with COLO 205 colon, 110%.

As for `CCC(=O)NC(O)C(Cl)(Cl)C(C)Cl` (stereo not given), the growth is 96.3% in the test on NCI-H23 lung; 95.7% in the test on NCI-H226 lung; 99.6% in the test on NCI-H322M lung; 102% with HOP-62 NSCLC; 109% in the test with NCI-H460 lung; 88.1% with HOP-92 NSCLC. Besides, the growth in the test with NCI-H522 lung is 102%; with A549/ATCC NSCLC, 97.5%; with 786-0 renal, 101%; in the test with COLO 205 colon, 114%.

Regarding `Cc1cc(C)c2c(n1)sc1c(Nc3ccc(Cl)cc3Cl)ncnc12`, the growth is 19% with NCI-H23 lung; 36.2% with NCI-H226 lung; 43.9% in the test with NCI-H322M lung; 2.53% (active) in the test on HOP-62 NSCLC; 9.44% (active) with NCI-H460 lung; 36.2% in the test with HOP-92 NSCLC. Further, the growth in the test on NCI-H522 lung was 30.5%; with A549/ATCC NSCLC, 26.2%; in the test on 786-0 renal it was 10.9%; with COLO 205 colon, 23.3%.

Regarding `O=C(C(Br)C(Br)c1ccccc1)C(Br)C(Br)c1ccccc1` (stereo not given), the growth in the test on NCI-H23 lung is 8.99% (active); with NCI-H226 lung it was -36.5% (active); in the test on NCI-H322M lung, 84.2%; in the test on HOP-62 NSCLC, 3.69% (active); in the test on NCI-H460 lung, 64%; in the test on HOP-92 NSCLC it was -60.7% (active). In addition, the growth with NCI-H522 lung is -90.6% (active); in the test on A549/ATCC NSCLC, 29.4%; in the test with 786-0 renal, -62.7% (active); with COLO 205 colon, -47.8% (active).

Turning to `Cc1ccc(/C=C/C(=N/N=C(N)N)c2ccccc2)cc1`, the growth was 31.3% with NCI-H23 lung; 59.5% with NCI-H226 lung; 41.1% with NCI-H322M lung; 25.8% in the test with HOP-62 NSCLC; 8.15% (active) in the test on NCI-H460 lung; 13.9% in the test with HOP-92 NSCLC. Moreover, the growth with NCI-H522 lung was 9.07% (active); in the test with A549/ATCC NSCLC, 18.7%; in the test on 786-0 renal it was 32.8%; with COLO 205 colon it was -16.4% (active).

As for `O=C(CSc1ccc(Cl)cc1)Nc1ccc(-c2nc3ccccc3s2)c(Cl)c1`, the growth with NCI-H23 lung is 20.9%; in the test with NCI-H226 lung it was 77.4%; with NCI-H322M lung, 87.7%; in the test on HOP-62 NSCLC, 75.3%; with NCI-H460 lung, 41.5%; in the test on HOP-92 NSCLC, 6.61% (active). Further, the growth in the test with NCI-H522 lung is 28.2%; with A549/ATCC NSCLC, 48.8%; in the test with 786-0 renal, 48.9%; in the test on COLO 205 colon, 76.2%.

Regarding `COc1cc(NC(C)CCCN)c2ncccc2c1Sc1ccc(Cl)cc1` (stereo not given), the growth in the test with NCI-H23 lung was 86%; in the test with NCI-H226 lung it was 76.1%; with NCI-H322M lung, 77%; in the test with HOP-62 NSCLC it was 67.7%; in the test on NCI-H460 lung, 10.1%; in the test with HOP-92 NSCLC, 15.2%. Moreover, the growth with NCI-H522 lung was 75.4%; with A549/ATCC NSCLC, 59.1%; in the test on 786-0 renal, 63.7%; in the test with COLO 205 colon it was -77.4% (active).

`COc1cc(NCCCCC(C)N)c2nccc(C)c2c1` (stereo not given): the growth is 89.3% in the test on NCI-H23 lung; 93.2% in the test with NCI-H226 lung; 79.8% with NCI-H322M lung; 78.3% in the test with HOP-62 NSCLC; 95.3% in the test with NCI-H460 lung; 46.5% in the test with HOP-92 NSCLC. The growth with NCI-H522 lung is 90.7%; in the test on A549/ATCC NSCLC it was 101%; with 786-0 renal, 83.7%; with COLO 205 colon, 37%.

Turning to `CCCc1n(Cc2ccc3ccccc3n2)cc[n+]1Cc1ccc2ccccc2n1`, the growth in the test with NCI-H23 lung was 13%; in the test with NCI-H226 lung, 38%; with NCI-H322M lung it was 72.1%; with HOP-62 NSCLC, 51.7%; in the test on NCI-H460 lung it was 34.2%; with HOP-92 NSCLC, 16%. Besides, the growth in the test on NCI-H522 lung is 22.8%; with A549/ATCC NSCLC, 62.8%; in the test on 786-0 renal, 85.3%; with COLO 205 colon, -43% (active).

Consider `CC(C)NCCCCCNc1cc(O)cc2cccnc12`, for which the growth was 45.7% in the test with NCI-H23 lung; 92.1% with NCI-H226 lung; 56.9% in the test with NCI-H322M lung; 71.5% in the test on HOP-62 NSCLC; 105% in the test on NCI-H460 lung; -8.76% (active) with HOP-92 NSCLC. The growth was 86.5% with NCI-H522 lung, 123% with A549/ATCC NSCLC, 70.1% with 786-0 renal and -36.3% (active) in the test on COLO 205 colon.

Take `Oc1ccc(Nc2ncnc3c2sc2ncccc23)cc1`: the growth was 11.2% with NCI-H23 lung; 42.6% with NCI-H226 lung; 47% in the test with NCI-H322M lung; 9.02% (active) with HOP-62 NSCLC; 9.18% (active) with NCI-H460 lung; 28.5% in the test with HOP-92 NSCLC. Besides, the growth in the test on NCI-H522 lung is 33.6%; in the test with A549/ATCC NSCLC, 26.9%; in the test with 786-0 renal, 12.5%; in the test with COLO 205 colon it was 36%.

Regarding `CCN(CC)CCC(CNc1ccnc2cc(Cl)ccc12)c1ccc(O)cc1` (stereo not given), the growth in the test on NCI-H23 lung was 91.3%; in the test with NCI-H226 lung, 102%; in the test with NCI-H322M lung, 72.7%; in the test on HOP-62 NSCLC, 87.4%; in the test with NCI-H460 lung it was 54.2%; in the test with HOP-92 NSCLC, 53.3%. The growth with NCI-H522 lung was 97.9%; in the test on A549/ATCC NSCLC, 97.8%; in the test on 786-0 renal it was 92.3%; in the test on COLO 205 colon, 71.5%.

`COc1ccc2c(c1)CCCC21C(=O)Nc2ccccc21` (stereo not given): the growth was 101% in the test with NCI-H23 lung; 102% in the test with NCI-H226 lung; 91.6% with NCI-H322M lung; 96.5% in the test on HOP-62 NSCLC; 115% in the test on NCI-H460 lung; 99.3% in the test on HOP-92 NSCLC. Also, the growth in the test on NCI-H522 lung was 83.2%; in the test with A549/ATCC NSCLC, 95.2%; with 786-0 renal, 99.3%; with COLO 205 colon, 108%.
